Measurements from ChEMBL document CHEMBL4513216, “Probing the Open Global Health Chemical Diversity Library for Multistage-Active Starting Points for Next-Generation Antimalarials” (ACS Infect Dis, 2020).
Among all 69,000 compounds or so, about 8,600 (12%) showed an effect of 50% or more. Only a selection was taken, and strong results are over-represented in it overall.

The compounds below were run on Plasmodium berghei (assay: Screen against P. berghei liver stage (PbLuc), transformed with Luciferase, at 10uM). Details: tested at 10 uM.
Assay type: functional, HepG2

Compound	INHIBITION
CC(c1ccc(F)cc1)N1CCN(Cc2nccn2C)CC1 (configuration not stated)	11.9%
Cc1nc2c(c(=O)[nH]1)CCN(C(=O)c1[nH]nc3c1CC(C)CC3)C2 (configuration not stated)	15.2%
COc1cc(Oc2ncccc2C(F)(F)F)ccc1CN1CCCC1	88.4%
Cc1nc(C)n(CCC(=O)N2CCc3ncc(Cl)cc3C2)n1	24.4%
Cc1ncsc1CN1C[C@@H]2COC[C@]2(C(=O)NCC2CC2)C1	39.2%
COc1cccc(SCC(=O)N2CCC(N3CCCC3=O)CC2)c1	43.9%
OCc1csc(N2CCN(Cc3cccc(F)c3)CC2)n1	28.7%
COc1ccc(N2CCC(N3CCOC(C(F)(F)F)C3)CC2)cc1 (configuration not stated)	-25.2%
Cn1cnc2c1C(COCC1CCOCC1)CN(Cc1ccccn1)C2 (configuration not stated)	36.9%
CC(C)n1cc(CN2CCCN(C(=O)COC3CCCC3)CC2)cn1	45.7%
Cn1c(=O)oc2cc(S(=O)(=O)N3CCCCC3)c(Cl)cc21	30%
CC(C)CN(CC(O)c1ccccc1)C(=O)NC(C)C (configuration not stated)	40.9%
COc1cccc(C(=O)NC(C)CCN2CCOCC2)c1F (configuration not stated)	34.1%
CC(C)N(C)Cc1cc(=O)n2c(n1)CN(C(=O)c1ccc[nH]1)CCC2	26.7%
Cc1ccc(C)n1-c1c(C(=O)NCC(C)Cn2cccn2)cnn1C (configuration not stated)	5.36%
CSc1nccn1-c1cccc(C(=O)NCCC(=O)NC(C)C)c1	15.5%
Cc1cc(C2CCN(S(=O)(=O)N(C)C)CC2)ccn1	9.05%
O=C(Nc1cnc(N2CCOCC2)nc1)c1ccc(C(F)(F)F)cc1	77.9%
CCc1nc(C)cn1C(=O)Nc1ccc(C)cc1	-4.82%
O=C(Cc1ccccn1)N1CCC2(CC1)CN(c1ncccn1)CCO2	27.6%
CCc1ccc(S(=O)(=O)NCCOc2ccc3nnc(C)n3n2)s1	31%
Cc1ccoc1C(=O)N1CCc2ncnc(-c3cnn(C)c3)c2CC1	-49.8%
COCc1nc2ncc3c(=O)n(-c4ccc(OC)cc4)ccc3n2n1	15%
COc1ccc(C(C)N2CCC(NS(C)(=O)=O)CC2)cc1Cl (configuration not stated)	57.3%
CCOC(=O)CNc1nc(C(C)(C)C)nc2c1cnn2C	51.3%
COc1cccc(OC)c1OCCN1C(=O)CCNC1=O	25.8%

Compound	INHIBITION
Cc1cn[nH]c1C1COCCN1Cc1c[nH]cn1 (configuration not stated)	35.6%
Cc1nc(CN(C)S(=O)(=O)c2ccccc2C(F)(F)F)no1	11.3%
Cc1nn(C)c(C)c1C1CCCN1C(=O)c1cc(C(N)=O)cs1 (configuration not stated)	-11.2%
CCC(CNC(=O)c1ccc(Br)o1)N1CCc2ccccc2C1 (configuration not stated)	16.8%
COCCOC(=O)N1CC2=CC(C)(C)COc3ccc(OC)c(c32)C1	-3.5%
CCOCC1CN(Cc2ccco2)Cc2nccn2C1 (configuration not stated)	10.7%
CC(C)=CCN1C[C@@H]2CC[C@H]1CN(Cc1cc(=O)[nH]c(=O)[nH]1)C2	39%
CC(CNC(=O)c1ccc(Cl)cc1F)N1CCN(C)CC1 (configuration not stated)	25%
OCCOc1ccc(NCc2cccnc2)cn1	59.5%
CCc1nnc(CN(C)C2CCCN(Cc3noc(C4CC4)n3)C2)o1 (configuration not stated)	27.8%
O=C1COC2(CCN(Cc3cccs3)CC2)CN1c1cccnc1	10.7%
Cn1c(=O)oc2ccc(NC(=O)N3CCOCC3)cc21	53.9%
O=C1CCC2(CCCN(CCc3ccccc3)C2)N1Cc1cccnc1 (configuration not stated)	23.2%
Cc1nn(C)c2c(NCCCn3cccn3)nc(C3CC3)nc12	42.4%
CSCc1cc(F)ccc1CNCc1cccc(O)c1	5.15%
CC(C)=CCN1CCN(Cc2cc(C)c(O)c(C)c2)CC1CCO (configuration not stated)	51.3%
CCNC(=O)C1CCN(Cc2ccc(C(=O)Nc3nnc(C)s3)cc2)C1 (configuration not stated)	57.35%
Cc1cc2c(=O)n(CCSc3cnn[nH]3)cnc2s1	36.7%
CCn1c(CC2CCN(S(=O)(=O)c3cccc(C)c3)CC2)nn(C)c1=O	37.4%
CC(=O)N1CCC(NC(=O)CN2CCCc3c(C)ccc(F)c32)CC1	-7.13%
Cc1ccc(OCCN2CCCC(c3cc(C(N)=O)[nH]n3)C2)cc1 (configuration not stated)	15.3%
CC1CCN(C(=O)CN(Cc2ccco2)C2CC2)CC1	37%
CCCNC(=O)[C@@H]1CCCN1[C@@H](C(=O)NC)C1CC1	-20.8%
CC(C)C[C@H](N)COc1cccc(F)c1Oc1cccc(Cl)c1	83.3%
CCOCCCC(=O)NCCC(=O)N1CCN(c2ccccn2)CC1	-39.5%
CCCn1c(N2CCCC2)nc2c(C)nn(C)c2c1=O	44.05%

Compound	INHIBITION
CC(C)c1sc(Cl)nc1C(=O)N1CCN(Cc2ccccc2)CC1	10.9%
Cc1nn(C)c(C)c1C1COCCN1C(=O)CSC(C)(C)C (configuration not stated)	37.6%
COc1cccc(C2c3c(n[nH]c3C)N=C3COC(=O)C32)c1O (configuration not stated)	48%
CCCNC(=O)c1cnc(N(C)C)nc1COC	-10.3%
Cc1ccc(SC2CCCC2)c(C(=O)NCCO)c1	90.7%
O=S(=O)(Cc1ccccc1)NCC1CCCN(Cc2cccs2)C1 (configuration not stated)	48.1%
Cn1cccc1C(O)CNS(=O)(=O)c1ccccc1F (configuration not stated)	51%
Cc1ccc2cc(C(=O)N3CCS(=O)(=O)CC3)[nH]c2c1	53.6%
Cc1csc(C(=O)N2CCC(O)(CN3CCc4ccccc4C3)C2)c1 (configuration not stated)	76.8%
O=C(CN1CCCC1Cn1cccn1)NCCOc1cccc(F)c1 (configuration not stated)	48.4%
CN(Cc1cc2n(n1)CCN(C(=O)[C@H]1CCCO1)C2)Cc1nccs1	50.3%
CC(C)NC(=O)C1(CC2CC(c3ccc(F)cc3)=NO2)CCNCC1 (configuration not stated)	65.7%
Cc1nc(C)c(Cc2nc(C3CC3)n[nH]2)c(=O)[nH]1	29%
CCC(=O)NC1CCCN(C(=O)c2ccc(OCC3CC3)nc2)C1 (configuration not stated)	78.8%
Cc1nnc(N2C[C@H](OCc3cccnc3)[C@H]3OCCC[C@H]32)s1	47.9%
CN(C)C(=O)CN1CCC2(CCCN(Cc3ccsc3)C2)C1=O (configuration not stated)	18.6%
O=C(NC[C@]12COC[C@H]1CN(Cc1nccs1)C2)c1cscn1	47.9%
Cc1cnn(C2CN(CC(O)c3ccc4c(c3)OCCO4)C2)c1 (configuration not stated)	23.2%
CC(=O)Nc1ncc(S(=O)(=O)N2CCOCC2)s1	21.7%
Cc1cccc(CN2C(=O)CO[C@@H]3CN(Cc4cnn(C)c4)C[C@H]32)c1	45.2%
Cc1nc(CN(C)Cc2nc(-c3ccccc3)no2)co1	14.3%
CC(Cc1cccc(Cl)c1)NC(=O)NCc1ncnn1C (configuration not stated)	64.3%
CN(C(=O)c1ccccc1Cl)C1CCN(c2ccccn2)CC1	28.6%
Cc1ncsc1C(=O)N1CCN(Cc2cscn2)CC1	16%
Cn1ccc(C(=O)N2CCCC2c2cc(CO)[nH]n2)n1 (configuration not stated)	14.385%
COc1ccccc1Oc1ncccc1CNC(=O)C(C)N1CCCC1 (configuration not stated)	21.7%

Compound	INHIBITION
Cc1ccc(CN2CCN(Cc3ccncc3)CC2=O)cc1	50.3%
Cc1nc(CN2CCC3(CC2)NC(=O)CC3c2ccccc2)cs1 (configuration not stated)	34.1%
CCCc1nc(N2CCCC(C)C2)c2c(n1)c(C)nn2CC (configuration not stated)	66.5%
FC(F)(F)c1csc(N2CCN(Cc3ccccn3)CC2)n1	1.56%
CCCN(C)CC1CCN(c2ncc(Br)cn2)C1 (configuration not stated)	68%
N#Cc1ccc(C(=O)N2CCC(Oc3ccc(C#N)cn3)CC2)cc1	32.2%
CCOc1ncccc1C(=O)NC1CCCN(c2ncccn2)C1 (configuration not stated)	-39.7%
c1cc(C2CC2)n2cnc(C3CN(Cc4nccs4)CCO3)c2c1 (configuration not stated)	15.7%
CN(CC(O)CO)c1nc(-c2cccnc2)nc2c1CCNC2 (configuration not stated)	26.1%
Cc1ccnc(NCc2cn3c(C)csc3n2)n1	-125%
CCOc1ccc(CSC(C)c2nc(C)no2)nc1 (configuration not stated)	60.2%
O=C(c1cccnc1)N1Cc2nccn2CC(COc2cccnc2)C1 (configuration not stated)	9.51%
CN(CCc1ccccc1)Cc1c(C2CC2)[nH]c2ncccc12	14.185%
Cc1ccc2c(c1)C1(CCNCC1)CC2NC1CC1 (configuration not stated)	67.5%
CCn1cc(S(=O)(=O)N2CCC(C)CC2)c(C)n1	4.35%
CC(C)c1nn(C)c(N(C)C)c1CNC1CCOc2ccccc21 (configuration not stated)	12.2%
CCc1nc(CNC(C)(CO)C2CCCCC2)no1 (configuration not stated)	37.4%
COC1C[C@@H]2CN(C(=O)c3[nH]nc4c3CCCC4)C[C@@H]2C1 (some centres not stated)	24.8%
CN(C)c1cc(C(=O)N2CCN(c3cc(C#N)ccn3)CC2)ccn1	-8.95%
Cc1noc(COCC(=O)Nc2ccc(Br)c(C)n2)n1	10.7%
Cc1cccc(CNC2CC(=O)N(Cc3cccc(F)c3)C2)c1 (configuration not stated)	13.87%
Cc1nn(C)c(C)c1C1COCCN1c1ncnc2c(C)cccc12 (configuration not stated)	28.6%
CC(C)n1ccc(C(=O)NCC(O)c2c(Cl)cccc2Cl)n1 (configuration not stated)	24.3%
CNC(=O)c1cccnc1N1CCN(C/C=C/c2ccccc2)CC1	25.1%
